PubChem BioAssay (NCI)
This is part of a sample that, as a whole, favours compounds with a hit. Of some 83,000 tested, about 20% had one in any assay.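 The test compound was applied at a single concentration to cells in 96-well plates for 48 hours, and percent growth was recorded.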 Values without a mark were called inactive. Active and inactive are the calls of the source. The calls were made as follows: active = growth percent below 10; inactive = the rest.

Key:
Test in all cases: NCI-60 one-dose screen, 48 h (100 = growth as untreated, 0 = no growth, -100 = all killed)
Details in all cases: 10 µM
[1] = tested on: SR leukemia
[2] = tested on: RPMI-8226 leukemia
[3] = tested on: OVCAR-8 ovarian
[4] = tested on: OVCAR-4 ovarian
[5] = tested on: SK-OV-3 ovarian
[6] = tested on: IGROV1 ovarian
[7] = tested on: OVCAR-3 ovarian
[8] = tested on: HS 578T breast
[9] = tested on: NCI/ADR-RES ovarian
[10] = tested on: OVCAR-5 ovarian

Row | Compound | growth [1] | growth [2] | growth [3] | growth [4] | growth [5] | growth [6] | growth [7] | growth [8] | growth [9] | growth [10]
1 | CC1CCCC(CC(N)=O)CC1 (stereo not given) | 94.7% | 88.8% | 89% | 108% | 107% | 114% | 102% | 107% | 105% | 
2 | N#Cc1ccc(NC(=O)Nc2cccc(C#N)c2)cc1 | 72.2% | 30.9% | 83.6% | 91.2% | 115% | 78% | 105% | 99.1% | 90.1% | 
3 | Cc1cccc(CO)c1 | 109% | 114% | 101% | 103% | 107% | 115% | 98.9% | 101% | 106% | 
4 | CC(C)=NNc1ccc([N+](=O)[O-])cc1[N+](=O)[O-] | 90.6% | 68.2% | 100% | 96.5% | 92.9% | 124% | 104% | 90.5% | 93.4% | 
5 | O=C(O)[C@@H]1[C@H]2C[C@H]3c4[nH]c5ccccc5c4CCN3C[C@@H]2CC[C@@H]1O | 115% | 111% | 87.6% |  | 115% | 114% | 111% | 102% | 112% | 
6 | O=C(/C(=N/O)c1ccccc1)c1ccccc1 | 110% | 99.5% | 103% | 102% | 106% |  |  | 101% | 113% | 
7 | CCc1nc(N)nc(N)c1-c1ccc(Cl)cc1 | 57.3% | 102% | 47.7% | 78.4% | 84% |  | 116% | 103% | 56.4% | 
8 | COc1cc2c3c(n(C)c(=O)c2cc1OC)-c1cc2c(cc1C3=O)OCO2 | 17.6% | 48.2% |  | 55.8% | 74.6% | 11.3% | 104% | 102% | 77.5% | 78.4%
9 | OCc1ccc(-c2ccc(-c3ccc(CO)s3)o2)s1 | 60.8% | -22.5% (active) |  | -22.4% (active) | 78.2% | -73% (active) | -30.8% (active) | 81.8% | 65.1% | 103%
10 | O=C1C[C@H](c2ccccc2)[C@H](c2ccccc2)C1 | 99.2% | 83.2% | 109% | 105% | 102% | 112% | 118% | 112% | 106% | 
11 | CCCCC1C(=O)N(c2ccccc2)N(c2ccccc2)C1=O | 103% | 96.6% | 103% | 117% | 105% | 106% | 115% | 114% | 103% | 
12 | COc1cc(/C=N\Nc2ccccc2)ccc1OC(=O)c1ccccc1 | 49.6% | 54.3% | 80.1% |  |  | 60.6% | 70.5% | 87.6% | 51.2% | 
13 | CC(=O)OCCC(C)CCC=C(C)C (stereo not given) | 108% | 95% | 102% |  | 111% | 112% | 121% | 104% | 107% | 
14 | O=C(O)C(O)c1ccccc1 (stereo not given) | 94.7% | 113% | 105% | 98.6% | 109% | 107% | 112% | 110% | 105% | 
15 | CC1(C)/C(=C\CO)C2CCC1C2 (stereo not given) | 97.8% | 91.6% | 114% | 111% | 99.8% | 112% | 119% | 101% | 105% | 
16 | CCOc1ccc(I)cc1 | 114% | 131% | 96.7% | 109% | 110% | 117% | 116% | 111% | 101% | 
17 | O=[N+]([O-])c1ccc(CO)cc1 | 99.5% | 112% | 109% | 104% | 93.7% | 112% |  | 98.9% | 107% | 

Row | Compound | growth [1] | growth [2] | growth [3] | growth [4] | growth [5] | growth [6] | growth [7] | growth [8] | growth [9] | growth [10]
18 | Cc1cc(C)c(N)c(S(=O)(=O)O)c1 | 81.4% | 92.4% | 104% | 98.9% | 94.6% | 108% | 113% |  |  | 
19 | CC(=O)N(C)c1ccc([N+](=O)[O-])cc1 | 105% | 120% | 99.6% | 119% | 106% | 117% | 118% | 120% | 106% | 
20 | CCOC(=O)c1cc2cccc(OC)c2oc1=O | 104% | 95.4% | 116% | 109% | 117% | 108% | 138% | 121% | 111% | 
21 | COC(=O)/C=C1\Sc2cc(F)ccc2NC1=O | 95.5% | 92% |  | 102% | 111% | 102% | 115% | 121% | 101% | 83.2%
22 | Cc1ccccc1C1N=C2Oc3ccccc3C=C2C(=O)N1 (stereo not given) | 45.2% | 95.4% | 53.3% | 74.5% | -6.3% (active) | 43.3% | -27.1% (active) | 32.8% | 9.64% (active) | 
23 | O=C(c1ccc(Cl)cc1)c1ccccc1Cl | 95.9% | 82.8% | 89.6% | 97% | 96.3% | 87.9% | 118% |  |  | 
24 | NCCC(=O)c1ccc(Cl)cc1 | 93.8% | 110% | 101% | 110% | 95.7% | 117% | 105% | 109% | 103% | 
25 | CC1=CC(C)(C)NC(=S)N1c1ccc(S(=O)(=O)O)c2cccc(S(=O)(=O)O)c12 | 109% | 113% | 114% |  | 115% | 95.9% | 99.9% | 92.8% | 110% | 
26 | Cc1cc(/C=C/c2ccc3cc(N(C)C)ccc3[n+]2C)c(C)n1-c1ccccc1 | 2.29% (active) | -30.2% (active) | -60.4% (active) | 10.4% | -32.2% (active) | 3.27% (active) | -73.3% (active) | -9.95% (active) | 24.7% | 
27 | COc1cc(C(=O)N/N=C/c2cccc([N+](=O)[O-])c2)cc(OC)c1OC | 28.5% | 77.1% | 83.1% |  | 67.2% | 60.6% | 12.2% | 49.3% | 38.1% | 
28 | CCOC(=O)C1=C(Nc2ccc(Br)cc2)C(=O)N(CC)C1 | 97.7% | 99.7% | 95.7% |  | 102% | 93.1% | 110% | 97.4% | 93.3% | 
29 | O=c1[nH][nH]c(=O)c2cc([N+](=O)[O-])ccc12 | 94.9% | 106% |  | 99.2% | 101% | 103% | 127% | 100% | 105% | 110%
30 | COc1cc2c3cc1Oc1c(OC)c(OC)cc4c1C(Cc1ccc(O)c(c1)Oc1ccc(cc1)CC3N(C)CC2)N(C)CC4 (stereo not given) | -1.66% (active) | -27.4% (active) | 7.71% (active) | 13.5% | 43% | 13.7% | 18.8% | 55.3% | 0.974% (active) | 
31 | CCCC(=O)Nc1ccc2c(c1)CN1C(=O)c3ccccc3C1=N2 | 103% | 106% | 98.2% | 107% | 110% | 111% | 102% | 119% | 99.5% | 
32 | O=C1C=C(O)C(=O)C=C1O | 98.2% |  | 103% | 118% | 87.9% | 111% | 107% |  | 101% | 108%
33 | OCc1cccc2ccccc12 | 104% |  | 111% | 109% | 110% | 120% | 105% |  | 105% | 111%
